DT40 TDP1 CPT: growth inhibition of DT40 Tdp1-/-;hTDP1 cells with camptothecin (screen for TDP1 inhibitors); Potency, µM (top dose mostly 46.2 µM), inactives show at the top dose activity change, negative = growth inhibition, actives largely listed as inhibitors; actives 12% (n = 420,000); chicken DT40 Tdp1-/-;hTDP1 cells + 20 nM CPT, ATP luminescence, 48 h; note: potency is the fitted concentration of half-maximal effect; nearly all actives have a fitted effect of over 55% in size
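Chicken DT40 Tdp1-/- cells stably complemented with human TDP1 were seeded at 400 cells/well in medium containing 20 nM camptothecin, exposed to pin-transferred compounds, and grown at 37 °C for at least 48 hr. Viability was read as ATP luminescence.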
DT40 TDP1 no CPT: qHTS for Inhibitors of human tyrosyl-DNA phosphodiesterase 1 (TDP1): qHTS in cells in absence of CPT | DT40 Tdp1-/- hTDP1 cells, no CPT, ATP luminescence, 48 h | Potency, µM (series often up to 46.2 µM), inactives show at the highest dose activity change, negative = growth inhibition, hits mostly inhibitors | actives 15% (n = 420,000) | AID 686978, 2013; note: potency is the fitted concentration of half-maximal effect; nearly all actives have a fitted effect of over 55% in size
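Chicken DT40 Tdp1-/- cells complemented with human TDP1, screened without camptothecin (DMSO vehicle only), 400 cells/well. Compounds pin-transferred, cells incubated at 37 °C for at least 48 hr. Growth read as ATP-dependent luminescence (CellTiter-Glo, 30 min at RT).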
ELG1 repair inh: blocks ELG1-dependent DNA repair in HEK293T cells; HEK293T ELG1-luciferase reporter, luminescence, 16 h; DNA damage induced by 5-fluorouridine; Potency, µM (highest dose often 46.1 µM), without a hit: at the highest dose activity change, negative = inhibition, actives largely listed as inhibitors; actives 2.3% (n = 330,000); AID 504467; note: potency is the fitted concentration of half-maximal effect; nearly all actives have a fitted effect of over 55% in size
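Luminescence from the luciferase reporter, measured 30 min after ONE-Glo reagent at room temperature, was the read-out. Beforehand, 2,000 cells per well were exposed for 16 hr at 37 °C to 5-fluorouridine together with compound or vehicle.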
HT1080-NT tox: kills 2HG-producing HT-1080-NT fibrosarcoma cells | HT-1080-NT fibrosarcoma viability, CellTiter-Glo ATP luminescence, 48 h | Potency, µM (series often up to 46.1 µM), inactives show at the highest dose activity, negative = less viability, actives largely listed as cytotoxic | actives 1.6% (n = 360,000);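 note: NT is the 2HG producing partner of a matched IDH1 knockdown line; potency is the fitted concentration of half-maximal effect; 0% = DMSO-treated cells and -100% = media-only wells without cells; nearly all actives have a fitted effect of over 55% in size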
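HT-1080-NT fibrosarcoma cells (2HG-overproducing), 750 cells/well in RPMI with 5% FBS, dosed after 2 h and incubated 48 h at 37C. CellTiter-Glo luminescence normalized to DMSO and no-cell wells; concentration-response curves fitted and classed.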
IL-1B inflam inh: blocks inflammasome-driven IL-1 beta release; actives 4.7% (n = 360,000); activity change, % at 57.5 µM; THP-1 LPS/ATP IL-1B secretion, AlphaLISA, 16 h; hits give low values; in the data active = activity change below about -50%; inconclusive = mostly about -30% to -49%
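THP-1 cells pretreated 1 hr with compounds (up to 57.5 uM final), then stimulated with LPS (250 ng/mL final) plus ATP (1.25 mM final); secreted IL-1B measured by AlphaLISA after 16 hr, decreased signal indicating inhibition.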
HT1080 IDH1KD tx: toxicity to HT-1080 IDH1 knockdown cells (counter line); HT-1080 IDH1 knockdown viability, ATP luminescence, 48 h; Potency, µM (series often up to 46.1 µM), for the others: at the top dose activity, negative = toxicity, most hits filed as cytotoxic; actives 2% (n = 360,000); AID 686971;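 note: potency is the fitted concentration of half-maximal effect; 0% = DMSO wells and -100% = cell-free medium wells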
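In this qHTS, HT-1080 cells depleted of IDH1 are exposed for 48 h at 37 °C to compound titrations. Toxicity is scored from CellTiter-Glo luminescence, with DMSO as full viability and medium alone as none.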
Active calls of the source: *; ? = inconclusive; nt = no result shown; [ ] = another dose, or the depositor's remark. Sampled rows, rich in hits. Any-hit rate of the full collection: about 19%. Unless noted, calls come from the whole dose curve; as a rule, active = well fitted curve in the direction sought with a large enough effect; inconclusive = small, poorly fitted or top-dose-only effect, or another doubt; inactive = no such curve, though single readings can be large; an effect the other way counts as inactive or inconclusive. Unless noted, % is set by controls: 0 for no effect and ±100 for the full control effect.

SMILES	DT40 TDP1 CPT	DT40 TDP1 no CPT	ELG1 repair inh	HT1080-NT tox	IL-1B inflam inh	HT1080 IDH1KD tx
Cn1c(C(=O)N2CCCC(C(=O)O)C2)cc2sccc21 (stereo not drawn)	-0.3%	0.8%	13.4%	16.1%	12.9	19.2%
COC(=O)c1ccc(C(C(=O)NCc2ccccc2)N(Cc2ccco2)C(=O)c2cnccn2)cc1 (stereo not drawn)	-14.7%	-24.8%	?	-3.1%	-59.2*	-3.2%
CSc1ncccc1C(=O)OCC(=O)c1ccc[nH]1	-13.4%	-21.2%	3.5%	8.3%	-12.8	13.9%
CNc1ccc(/C=C\CCCO)cn1	4.1%	11.1%	nt	12.3%	21.2	19.2%
CCOC(=O)c1ccc(NC(=O)C2CCCN(c3ncnc4onc(C)c34)C2)cc1 (stereo not drawn)	13µM*	14.6µM*	nt	nt	nt	nt
S=C(Nc1ccc(Cl)cc1)NC1CCN(Cc2ccccc2)CC1	20.6µM*	9.2µM*	-6.0%	4.0%	-94.0*	-1.0%
O=C(Nc1nc(-c2ccc3c(c2)OCO3)cs1)C1CC1	2.31µM*	2.31µM*	?	14.6%	-0.7	10.0%
CCCCNC(=O)C1CCC(Cn2c(=O)c3sccc3n(CC(=O)Nc3ccccc3)c2=O)CC1 (stereo not drawn)	14.6µM*	?	nt	nt	nt	nt
O=[N+]([O-])c1ccc2cn(C3OC(CO)C(O)C3O)nc2c1 (stereo not drawn)	?	?	nt	-24.5%	-2.4	-23.2%
O=S(=O)(c1ccccc1)N1CCCC1c1nc2ccccc2s1 (stereo not drawn)	?	18.4µM*	-10.6%	-6.6%	6.4	-11.8%
CC(C)Nc1nc(-c2ccccc2F)c2sc(-c3ccccc3)cc2n1	?	?	nt	8.7%	3.2	-6.8%
Cc1[nH]n(-c2ccc([N+](=O)[O-])cc2)c(=O)c1C=NCCN1CCN(C(=O)c2ccc(F)cc2)CC1	-4.7%	1.9%	14.2%	1.8%	3.8	3.3%
COc1ccc(NC(=O)C2CCN(S(=O)(=O)c3ccc(Cl)c(C(F)(F)F)c3)CC2)cn1	?	?	nt	0.9%	14.5	-0.3%
CCN(CC)CCNC(=O)c1cc2c(=O)n(C)c3ccccc3c2s1	18.4µM*	20.6µM*	?	?	?	?
COc1ccc(OC)c(CN2CCCC(C(=O)N3CCCCC3)C2)c1 (stereo not drawn)	-41.0%	-28.2%	-19.7%	1.9%	11.4	8.0%
Nc1nc2[nH]cc(CCc3ccc(C(=O)N[C@@H](CCC(=O)O)C(=O)O)cc3)c2c(=O)[nH]1	0.0473µM*	0.0299µM*	nt	nt	nt	nt
CC1CCCCC1NC(=O)COC(=O)c1ccc(N(C)C)cc1 (stereo not drawn)	?	12.6µM*	?	9.1%	-15.3	-0.8%
CC(CCc1ccccc1)NC(=O)C(=O)c1c[nH]c2ccccc12 (stereo not drawn)	-29.9%	?	-2.5%	?	15.9	?
CC(=O)c1ccc2c(c1)N(Cc1ccccc1Cl)C(=O)C(C)S2 (stereo not drawn)	?	?	nt	-16.2%	17.9	-9.3%
Cc1ccc(F)cc1C(=O)N1CCCCC1c1cc(C(=O)Nc2ccccc2)no1 (stereo not drawn)	?	?	nt	22.6%	0.0	12.4%
O=C(CCC(=O)Nc1cccc(C(F)(F)F)c1)NCC1CCCO1 (stereo not drawn)	26.3%	5.3%	-9.1%	18.3%	-2.4	10.5%
COc1ccc(NC(=S)N2CCCN(Cc3cccc(Cl)c3)C2)cc1	?	16.4µM*	3.5%	-12.3%	-64.0*	-13.8%
Cc1ccc(Cn2c(SCC(=O)NCc3ccccc3Cl)nc3ccsc3c2=O)cc1	?	20.6µM*	nt	nt	nt	nt
CCCC(=O)Nc1cc(-c2nc3cccnc3s2)ccc1C	-9.2%	-24.2%	nt	nt	nt	nt
CC[C@]12c3[nH]c4ccc(OC)cc4c3CCN1C(=O)C(CC(=O)NC(C)(C)C)C[C@@H]2C(=O)N1CCN(C(=O)c2ccco2)CC1 (stereo partly drawn)	-3.2%	-12.6%	6.7%	2.2%	-0.2	2.6%
SMILES	DT40 TDP1 CPT	DT40 TDP1 no CPT	ELG1 repair inh	HT1080-NT tox	IL-1B inflam inh	HT1080 IDH1KD tx
CCC1CN(C(=O)N2CCC(C(=O)NCc3cccc(C)c3)CC2)c2ccccc2O1 (stereo not drawn)	16.4µM*	20.6µM*	nt	nt	nt	nt
COc1ccc(C(=O)NCC(c2cccnc2)N2CCc3ccccc3C2)cc1OC (stereo not drawn)	16.4µM*	?	nt	nt	nt	nt
O=[N+]([O-])c1ccc(NN=Cc2ccccc2O)nc1	5.8µM*	5.8µM*	nt	?	58.9	7.31µM*
COC(=O)C1=C(C)N(c2ccc(S(N)(=O)=O)cc2)C(=O)C1	1.0%	-2.4%	17.4%	11.8%	-4.1	8.5%
Cc1cc2cc(CN(Cc3ccco3)C(=O)C3CCCCC3)c(=O)[nH]c2cc1C	-15.4%	?	11.0%	11.4%	-0.2	16.8%
CCOc1ccc(C(=O)c2cn(CC(=O)Nc3ccc(OC)cc3)c3cc4c(cc3c2=O)OCO4)cc1	?	-27.3%	nt	nt	nt	nt
CCc1cc2c(=O)c(-c3ccc4c(c3)OCO4)coc2c(CN(C)C)c1O	2.06µM*	3.66µM*	-14.8%	0.2%	-1.7	-1.0%
CSc1ccc(CN2CCN(Cc3ccc([N+](=O)[O-])cc3)CC2)cc1	?	20.6µM*	?	?	-66.7*	-28.6%
CCCCCCNC(=O)c1c(O)c2cccc3c2n(c1=O)CCC3	?	29.1µM*	-0.5%	0.5%	21.0	9.1%
O=C(NCc1nnnn1-c1ccc(F)c(F)c1)c1cc2ccccc2o1	-6.6%	-12.3%	-0.1%	-0.8%	-22.6	-0.2%
CCCc1[nH]n(-c2ccc([N+](=O)[O-])cc2)c(=O)c1C=NCCc1ccc(OC)c(OC)c1	?	?	-14.1%	7.5%	0.5	14.7%
COc1ccc2c(c1)[C@]1(C)CCC(=O)C[C@H]1CC2	-12.1%	-23.7%	nt	nt	nt	nt
O=C(Cn1cc(COc2ccc(-n3cccc3)cc2)nn1)NS(=O)(=O)c1ccccc1C(F)(F)F	-14.0%	-16.4%	nt	?	1.5	16.7%
COc1ccc(OC)c(-c2cc(C(=O)Nc3c(C)nn(Cc4ccccc4Cl)c3C)no2)c1	14.6µM*	23.1µM*	0.0%	11.0%	-27.9	-6.1%
Clc1ccccc1-c1csc(Nc2cccnc2)n1	3.6%	-9.1%	-5.5%	3.6%	-60.2*	?

Compound activity deposited in PubChem BioAssay by National Center for Advancing Translational Sciences (NCATS).
